# Source: the supplement of paper PMC11417369
# ± gives the standard deviation of the averaged measurements. In all, about 25,000 sequences were measured (“ln(normalized median fluorescence intensity)”: median about 7.9, highest 2% from about 11 on). The full list was thinned out, with the highest values kept by preference.
# Tested on: PfAP2-I AP2 domain 3 (GST-tagged)
# Test: gcPBM binding intensity (ln(normalized median fluorescence intensity)); higher = stronger DNA binding
# In short: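 The highest Masliner-normalised natural-log median intensity across replicate spots of either probe orientation is reported as binding intensity. GST-tagged P. falciparum DNA-binding domains expressed in E. coli were applied for 1 h to an Agilent 4 × 180k array of primer-extended double-stranded 36-bp intergenic genomic probes plus negative controls, and bound protein was detected with Alexa488 anti-GST antibody and scanned at 488 nm.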
row,Sequence,gcPBM binding intensity (ln)
1,GATAGACACGTGCACACATGCAATACTTTATTCAGT [TGCATGCA_site778],10.1 ± 0.32
2,TAAATATATATCATCACACACACATACATAAATATA [CACACA_site183],7.72 ± 0.47
3,TTACGCGCTTATTACACACACATACAAATAAGGATT [CACACA_site3486],8.06 ± 0.47
4,TATTTTACATCTTCTCACATTTTATCACTTTTTAAA [CACACA_negctrl_site330],8.08 ± 0.45
5,TTTGATAAATTATACACACACAATATATATAAAATA [CACACA_site2023],7.72 ± 0.51
6,TTAGTTTATTGGTACTGTACTTTTTTTTTCTCCATT [XGTACX_site8618],8.02 ± 0.33
7,TATATATATATATTCACACATAAATATATGCACCCA [CACACA_site4263],11.1 ± 0.68
8,TTTTTAAAATATTTAACACACAATTATAATGCATAA [CACACA_site3932],8.885 ± 0.035
9,AAGAAATTTATTTATTGTACAATATATAATTTGTTT [XGTACX_site2478],7.59 ± 0.38
10,TTTTTTATTTAAAGTAGTACTTTTTAGAAAACAAAA [XGTACX_site6759],7.68 ± 0.29
11,TTATGAAAAAAATACTGTACACAATATGACGAAAGT [XGTACX_site2283],8.46 ± 0.42
12,CTTATATTAATTATTACACACATATTTATAAATGCA [CACACA_site6501],8.07 ± 0.47
13,TATGAAGTACACAATACACACTAATTATATATAAAT [CACACA_site5444],7.88 ± 0.28
14,AATAAATTCATGATAGTGCAAAAATTATTTTTGTTA,9.49 ± 0.028
15,TTTTTTTTCTTTTTTTGTACATAATAATATATAAAT [XGTACX_site6778],7.68 ± 0.35
16,TTAAATATATGTAATACGCACACTTAATATTTTGAG [CACACA_site4170],8.18 ± 0.35
17,AAAAAAAATAAAATGAATAAATAAGAATTACATATT [CACACA_negctrl_site863],7.39 ± 0.65
18,GGTTATATATTTTTTGCACACCAAAAAAGAGAATAT [CACACA_site2731],9.56 ± 0.14
19,TTTGTTTTTTTGAGAGTGCAATATATATAAAAAGGG [GTGCAC_site9691],11.2 ± 0.64
20,TTTTGTTACTTTTATGTGCACTTATAAAACGAACTA [GTGCAC_site9551],11.3 ± 0.085
21,TTATAAAAAAAAAAAAAAAAAAAAACCAATATAATA [CACACA_negctrl_site968],7.3 ± 0.48
22,AGTATTATATTTGTATGTACGTAGTAATATATAAAA [XGTACX_site528],7.86 ± 0.6
23,GGAAAATTATCAATAGCATGCAAAATGTGAATATTA [TGCATGCA_site901],7.61 ± 0.7
24,TTAAAAAACTATAATACACACCAAAAATATGCACAT [CACACA_site7079],9.44 ± 0.7
25,TATCTTCAAGTATGTACACACTATATATAATAAAAT [CACACA_site5368],8.11 ± 0.13

row,Sequence,gcPBM binding intensity (ln)
1,TATTTCAAACTGTTCTCACACACGAAATTAGAAATG [CACACA_site611],7.57 ± 0.66
2,AAAAGGAGAAATATTGCACACGTGCAAAATGGTATG [CACACA_site4300],11.3 ± 0.085
3,TCTTTTTTCATATTTTCACACATGTCTTTATATTTA [CACACA_site6025],8.28 ± 0.65
4,ATTTAAATACAAAATTGTACTTTTCTATATTTAACA [XGTACX_site6146],7.79 ± 0.41
5,AGTGTTTTTTATAAAGTGCAATATAAAAACAAAATG,11.3 ± 0.75
6,TATTTCACTTTTTGTCTGCACTAAAATTTTATGGTA,9.46 ± 0.32
7,ATAAACATCTAGTGCTGTACACAATTTGATTTTTTT [XGTACX_site3110],8.9 ± 0.31
8,AATTTTTTATTCTTTGCATGTCATCATATATAATAT [TGCATGCA_site549],8.12 ± 0.69
9,AAAAAAAAGTTGTAAGTGCATGTATATAATAATATT,8.42 ± 0.54
10,TTGTGTGAGCAAGTAGTGCATAATATAAATAAAAAA [GTGCAC_site9802],11.2 ± 0.54
11,TTTTTCATTTAGCTTTTACACACTATATATTATTGA [CACACA_site7888],7.94 ± 0.86
12,TAATATAATATATGCACACAAATATGTATTTATGTG [CACACA_site5210],9.14 ± 0.014
13,ATTATTAAGTTTCACAAGAACATTGTTAACAATTTT [CACACA_negctrl_site1128],7.5 ± 0.64
14,AAGTTTAAAATCTTTGCACACATATAAATAAATATA [CACACA_site2554],8.94 ± 0.12
15,GCACACATATAATAATGTACATATATATATTTAAAA [XGTACX_site4561],7.96 ± 0.44
16,ATATATAAATAAATAGTGCATTTTAATATTTAACGT,10 ± 0.18
17,TATATATTAATATTTACACACATGCGCACCCATAAA [CACACA_site2410],9.86 ± 0.57
18,ACAATGAAATATTCATGTACATATAAATAATAGTGT [XGTACX_site3762],7.93 ± 0.42
19,GGTTAAAAAAAGCATACACACTATCCTCTTTGCTCT [CACACA_site7246],7.9 ± 0.65
20,AAGTGCATATTATTCACACATAATAATTGTATACCT [CACACA_site5965],10.3 ± 0.47
21,CCGATATAATGGAAAACACACAAAAGATATATATAT [CACACA_site2683],9.01 ± 0.15
22,AAAATTATAATAATATGTACTTAAAAAATTTATATA [XGTACX_site632],7.54 ± 0.2
23,ATATATATAATATAGGTGCACTACTTATTTAAAAAA,11.6 ± 0.2
24,AACTAATAGTATATTACATGCAAAAGTAAAAGTAAA [TGCATGCA_site411],8.02 ± 0.78
25,GGTGCACCCATATACACACACAAATACAATGATAAA [CACACA_site1132],9.99 ± 0.56

row,Sequence,gcPBM binding intensity (ln)
1,ACATACTCAAATAGCACACACATAAATAAAAATGTA [CACACA_site3864],8.42 ± 0.099
2,ATTATTTAAATGGATGCACACATGCATTAAATAAAA [CACACA_site5831],8.99 ± 0.82
3,TATTTATTTTTTTTTGTGCACTTAATATAATCTTAC,11.07 ± 0.042
4,TATATTTATTATAACACACACATATAAATATTATAG [CACACA_site6726],7.95 ± 0.48
5,GAAAAGCAGATAAATGTGCACATATATGTTTGTATA,9.71 ± 0.43
6,TTTTATTTTTTTAAATGTACACATATTAATGTAAGG [XGTACX_site319],7.92 ± 0.3
7,ATATATATATATGTTTATTTATTTGAACGATTGTGG [CACACA_negctrl_site828],9.4 ± 0.56
8,ATTAGTAAATTTATATGTACACATTGTTATTTTATA [XGTACX_site1177],8.13 ± 0.23
9,TGTAATAATTATTGCACGCACACAAAAACCTATAGA [CACACA_site2932],10.8 ± 0.88
10,TTTATGCACGCGTGCACACACATATGAAAAAAGGTA [CACACA_site3315],10.9 ± 0.72
11,ATTATATATATTTATGCACACAAAATATATTATATA [CACACA_site9244],9.78 ± 0.3
12,TATTGACATATATTAGTGCAATAATGAAATCAAGTA,10.9 ± 0.43
13,TTAATGCACTTTATTACACACACTAGTTCATTACCT [CACACA_site2294],11.5 ± 0.95
14,TACATATTTAAATACTGTACTCAAAAGAATTGTGCA [XGTACX_site2250],8.11 ± 0.11
15,ATAAATCCATGGGTAGTGCGCATTTTTTTTTTTTTT [GTGCAC_site9732],9.09 ± 0.41
16,AGCAATTTGGGGTGTACACACACCTTATTTAAATTA [CACACA_site1157],8.23 ± 0.22
17,ATAAATCAAATGCACACACACAAAAAAAAAAAAAAA [CACACA_site6221],9.31 ± 0.16
18,AAATACTGATTTGGTTGTACATGTGCACTATATAAC [XGTACX_site3795],11.3 ± 0.56
19,ATTTATTTTATATGTTGTACAAACATTTTAAAACAT [XGTACX_site6919],7.79 ± 0.38
20,AGACATAAGATAATTACACACAATACATCCCTATAT [CACACA_site2227],7.76 ± 0.57
21,TTTTATTAAAACCACGCATGCAGAGGAAACGGTGAG [TGCATGCA_site1029],8.45 ± 0.64
22,ATACACACTCAAAAAAGTACTTAACTACATGAATTG [XGTACX_site6366],7.79 ± 0.55
23,TTTATTTTTATTTTTGTGCACGGGATTAAATAAAAG [GTGCAC_site9842],11.22 ± 0.092
24,TTTTTTTTGTATTAATGTACATATAACTTTTTTTTT [XGTACX_site7903],7.7 ± 0.49
25,TGTGCACATAATTAGTGTACATTTTTTATTTAGACA [XGTACX_site317],10.3 ± 0.88

row,Sequence,gcPBM binding intensity (ln)
1,CTTAAATTAATTTGGGTGCATATATTTGTACACATT [GTGCAC_site9948],10.8 ± 0.53
2,GAAAATATAAAAAAAAGTACATTTTCTCTAAATATA [XGTACX_site2441],7.57 ± 0.35
3,TTTTTTTTTTTTGTAGTGCAAATTAAAAATATATGT,10.6 ± 0.53
4,TTTTTTTTTTTTTTTGCACACTATATTTAATATAAG [CACACA_site2444],9.42 ± 0.21
5,TCTTTTTTTTCTTTTTTTTTATTTAAATATCAAGTA [CACACA_negctrl_site1354],7.59 ± 0.34
6,ATATATATTATCATTGTGCACTTATTTATATACCTT,11.1 ± 0.15
7,AATTTAATATAATGCACACATAAAAAAAAAAAAAAA [CACACA_site123],11.2 ± 0.78
8,TATCAAAGTAGAAGAGATCGATGTCATATTGTGATG [GTGCAC_negctrl_site42],7.73 ± 0.75
9,AAATTTATGTGTGCCTGTACATATCAAAGATTTAAG [XGTACX_site8547],7.93 ± 0.34
10,TATGAATGGTTAAGTACACACATATTAATATAGGTA [CACACA_site7606],7.79 ± 0.49
11,AAAAAGAATATAAGTAGTACAGTGCATATAATAATT [XGTACX_site617],10.3 ± 0.37
12,GGAAATAATATTATTACACACCAAAATGTATAAAAA [CACACA_site4036],8.36 ± 0.85
13,TTGTATTAAAATCAAGTGCATATAATTTAAGTTCAT [GTGCAC_site9495],9.54 ± 0.042
14,ATATATACATATAAATGTACATAATTATTATGCACA [XGTACX_site1261],11.3 ± 0.82
15,TGTTATATAATTTAGCGTACAGGTTATAGGACGGAT [XGTACX_site8823],8.5 ± 0.35
16,AAAAAAAAATATATTGCACACCTCTCAATAAAAAAA [CACACA_site172],10.3 ± 0.43
17,AATAATAAAAATATTGTGCACTTGTATATTTATTAT [GTGCAC_site9963],11 ± 0.11
18,TGAACAGACAAATACACACACTCAAAAAAAAAAAAG [CACACA_site7287],7.68 ± 0.45
19,TACAAATATATAAAATGTACATATATATACATATTA [XGTACX_site3029],7.46 ± 0.27
20,ATATATATATATATTGTGCACAAAAAAAAATAAGCA,11.2 ± 0.15
21,CAAGCACAGAAACACACACACACACCGACACAGACA [CACACA_site4359],8.11 ± 0.24
22,AAAAATAATGCACATATATATAATATGTATATGTAT [CACACA_negctrl_site443],11 ± 0.6
23,GTTTCCTTAATATTCACACACATATATATAATATAT [CACACA_site1856],8.22 ± 0.54
24,ATTTTATTTTCATATGAACACACATATATATATTAT [CACACA_site8741],8.35 ± 0.45
25,CATATAAAAAATATGGTGCAGTTTTTTTTTTTTTTT,10.2 ± 0.23
